# In PubChem BioAssay (NCI):
# This is part of a sample that, as a whole, favours compounds with a hit. Of some 83,000 tested, about 20% had one in any assay.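 Results are percent growth after 48 hours of single-concentration exposure. 100 means growth as in untreated cells, lower positive values show inhibition; negative values down to -100 show cell death.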 Activity calls are given as the source filed them.
# Tested on: HCC-2998 colon
# Assay: NCI-60 one-dose screen, 48 h (100 = growth as untreated, 0 = no growth, -100 = all killed)
# Settings: 10 µM unless noted
# Protocol: Growth inhibition of the HCC-2998 human tumor cell line is measured as a screen for anti-cancer activity. Cells are grown in 96 well plates and exposed to the test compound for 48 hours. Compounds are tested at a single concentration, which is 10^-5 M for most compounds. The reported endpoint is percent growth (GI% or GIPRCNT), where numbers from 0 - 100% represent growth inhibition, and numbers from -100% - 0 represent cell death. For example, a value of 40 represents 60% growth inhibition. A value of 0 means no net growth occurred over the course of the experiment. A value of -40 indicates 40% of cells at the beginning of the experiment died by the end of the experiment. A value of -100 means all cells are dead at the end of the experiment.
# NCI-60 Human Tumor Cell Lines Screen was performed using the standard one-dose NCI protocol, which is described in more detail at https://dtp.cancer.gov/discovery_development/nci-60/default.htm.
# Compounds with GIPRCNT values below 10 were considered active. Activity score was based on GIPRCNT using the following formula: […]
# Score is 0 for GIPRCNT values of 100 or above, 50 for GIPRCNT values of 0, and 100 for GIPRCNT values of -100.
row,SMILES,growth
1,CCOC(=O)C1=C(NC)OCC1=O,102% (inactive)
2,Cc1nnc(NC(=O)c2nc(S(=O)(=O)Cc3ccc(F)cc3)ncc2Cl)s1,99.1% (inactive)
3,COc1cc(OC)c2sc(-c3ccc(-n4cncc4-c4ccc(OC)c(OC)c4)cc3)nc2c1,76.4% (inactive)
4,C#Cc1ccc(NC(=O)c2ccc(/C=C/C(=O)c3nccn3C)cc2)cc1,-89.2% (active)
5,OCCCC1CCN(C(Cc2ccccc2)c2ccccc2)CC1 (stereo not given),94.4% (inactive)
6,CCN(CC)CCCN1C(=O)c2c(c(C)c3c(oc4cc(O)ccc43)c2C)C1=O,-88.9% (active)
7,O=C(NNc1nccc(Nc2ccc(S(=O)(=O)Nc3ccncc3)cc2)n1)c1ccccc1,21.4% (inactive)
8,O=C(CSc1nnc2n1S(=O)(=O)c1ccccc1N2c1ccccc1)Nc1nc2ccc(F)cc2s1,95.6% (inactive)
9,Cc1ccc(-c2nc3nc(-c4ccc(F)cc4)nc(N4CCNCC4)c3o2)cc1,19.4% (inactive)
10,CC1=Nc2cnc(Nc3ccc(OCCN4CCCC4)cc3)nc2Nc2ccccc21,72.2% (inactive)
11,O=C(/C=C/c1ccc(Cl)cc1)c1cccc(Nc2nc(Nc3ccccc3)nc(Nc3ccccc3)n2)c1,88.8% (inactive)
12,COc1ccc(/C=N/C2=C(C#N)C(c3cccc(Cl)c3)c3c(ccc4ccccc34)O2)cc1 (stereo not given),65.4% (inactive)
13,COC(=O)/C(CCC=C(C)C)=C1\[C@@H](OC(C)=O)C[C@@]2(C)[C@H]1C[C@@H](O)[C@H]1[C@@]3(C)CC[C@H](NCCN)[C@@H](C)[C@@H]3CC[C@@]12C,91.3% (inactive)
14,Cc1c(-c2nc3ccc(F)cc3c(=O)[nH]2)c2ccccc2n1C,53% (inactive)
15,COC(=O)[C@]1(C)CCC[C@]2(C)[C@H]3C[C@H]4C(C(C)C)=C[C@]3(CC[C@H]21)[C@H]1[C@@H]4[C@@H](OCCC#N)CC[C@@H]1OCCC#N,65.1% (inactive)
16,CN(C)c1ccc(/C=C/C(=O)c2ccc(-n3cc(CN4CCN(c5cc6c(cc5F)c(=O)c(C(=O)O)cn6C5CC5)CC4)nn3)cc2)cc1,79.3% (inactive)
17,O=[N+]([O-])c1ccc(S(=O)(=O)N2CCN(C3=NS(=O)(=O)c4ccccc4N3c3ccccc3)CC2)cc1,91.3% (inactive)
18,Fc1cc2c(cc1Cl)N(c1ncnc3ccc(-c4cnc5[nH]ncc5c4)cc13)CC2,69.1% (inactive)
19,CCOC(=O)c1c(C)c2c(n1C)CSc1cc(C(=O)c3ccccc3)c(=O)[nH]c1-2,106% [100 µM] (inactive)
20,CCCCCCCCn1ccc2cc(NC(=O)CN3CCN(c4nc(C)cc(Cl)n4)CC3)ccc21,103% (inactive)

row,SMILES,growth
1,CNC(=O)c1cc(Oc2ccc3nc(NC(C)=O)sc3c2)ccn1,107% (inactive)
2,COc1cccc(NC(=O)Cn2cc(CN3CCN(c4ccnc5cc(Cl)ccc45)CC3)nn2)c1,93% (inactive)
3,Cc1ccccc1NC(=O)c1sc2nc(C)c(C(=O)/C=C/c3ccccc3)cc2c1N,-36.9% (active)
4,Nc1c(C(=O)Nc2ccncc2)sc2nc3c(cc12)CCCCCC3,94.1% (inactive)
5,O=S(=O)(Nc1ccc(Cl)cc1)c1ccc(-c2cnc(C3CC3)o2)cc1,40.3% (inactive)
6,CCN1C(=O)N(CC)C2C1NN=c1s/c(=C\c3cccc([N+](=O)[O-])c3)c(=O)n12 (stereo not given),15.9% (inactive)
7,OCCOCCN(Cc1ccccn1)Cc1cc(I)cc(I)c1O,111% (inactive)
8,O=C(CSc1nc2ccc([N+](=O)[O-])cc2[nH]1)Nc1cccc(C(F)(F)F)c1,30.7% (inactive)
9,O=C1Nc2ccccc2/C1=C\c1nc(-c2ccccc2F)n2ccccc12,86.1% (inactive)
10,O=C(Cc1ccccc1)Nc1nc(O)c(/C=C2\C(=O)C=Cc3ccccc32)s1,110% (inactive)
11,Cc1ccc(-c2nc(/C=C3/C(=O)Nc4ccccc43)c3ccccn23)cc1,109% (inactive)
12,Oc1c(Cl)cc(Cl)c2ccc(Cn3cc(-c4cc(C(F)(F)F)cc(C(F)(F)F)c4)nn3)nc12,101% (inactive)
13,CC1(C)CC2=C3C=C[C@@H]4[C@@]5(C)CCC(=O)C(C)(C)[C@@H]5CC[C@@]4(C)[C@]3(C)CC[C@@]2(C(=O)O)CC1=O,84.3% (inactive)
14,CC(C)(C)[Si](C)(C)O[C@H]1C(=O)C=CN2CC=C[C@@H]12,111% [100 µM] (inactive)
15,Cc1ccc(-c2nn(-c3ccccc3)cc2C=C2C(=O)ON=C2C(C)C)cc1,68.7% (inactive)
16,c1cnc2[nH]cc(-c3csc(-c4cn(CCCN5CCOCC5)c5ccccc45)n3)c2c1,58.6% (inactive)
17,Cc1ccc(-c2csc(NC(=O)CN3CCN(c4cc5c(cc4F)c(=O)c(C(=O)O)cn5C4CC4)CC3)n2)cc1,31.2% (inactive)
18,COP(=O)(OC)C(C)(C)CC(=O)CC(C#N)(C#N)C(C#N)C#N,92.6% (inactive)
19,CC1(C)c2[nH]c3ccccc3c2C[C@]2(C)[C@H]3CC=C4[C@@H]5C[C@@](C)(C(N)=O)CC[C@]5(C)CC[C@@]4(C)[C@]3(C)CC[C@@H]12,69.6% (inactive)
20,CCCCN1C(=O)/C(=c2\sc3n(c2=O)C2C(NN=3)N(CC)C(=O)N2CC)c2ccccc21 (stereo not given),6.49% (active)
